# Screening data deposited in PubChem BioAssay by National Center for Advancing Translational Sciences (NCATS).
# HEK cytotox – Cytotoxic Profiling in HEK 293 Cell Line of Diverse Libraries Using Quantitative High-Throughput Screening | actives 6.6% (n = 94,000) | Potency, µM (highest dose often 115 µM), for inactives: at the highest dose activity change, negative = cytotoxicity, usual class: inhibitors | HEK 293 viability, ATP luminescence (CellTiter-Glo), 48-72 h | AID 1345083, 2018; note: nearly all actives have a fitted effect of over 60% in size
#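 CellTiter-Glo luminescence (cellular ATP) was read after 48 or 72 hr of compound exposure at 37 degree Celsius. Cells were HEK 293 plated at 250 cells/well.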
# 3T3 cytotox – Cytotoxic Profiling in NIH 3T3 Cell Line of Diverse Libraries Using Quantitative High-Throughput Screening; NIH 3T3 viability, CellTiter-Glo ATP luminescence, 48-72 h; Potency, µM (titrated, usually from 96.7 µM), for the others: at the highest dose activity change, negative = cytotoxicity, most hits filed as inhibitors; actives 4.3% (n = 94,000); note: nearly all actives have a fitted effect of over 55% in size
#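 First NIH 3T3 cells are plated at 400 cells/well; next compound is pinned in; then plates incubate 48 or 72 hr at 37 °C; finally CellTiter-Glo is added and luminescence read after 10 min.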
# NPR1 antag – Natriuretic polypeptide receptor (hNpr1) antagonism - Primary qHTS. Atrial natriuretic peptide receptor 1 (Homo sapiens), P16066. actives 1.6% (n = 76,000). Potency, µM (titrated, usually from 46.3 µM), inactives show top-dose activity change, negative = inhibition, actives largely listed as inhibitors. HEK293 hNpr1 GloSensor cGMP, ANP-stimulated luminescence; calls by dose curve; note: nearly all actives have a fitted effect of over 60% in size
# Target sequence (P16066 whole entry, looked up): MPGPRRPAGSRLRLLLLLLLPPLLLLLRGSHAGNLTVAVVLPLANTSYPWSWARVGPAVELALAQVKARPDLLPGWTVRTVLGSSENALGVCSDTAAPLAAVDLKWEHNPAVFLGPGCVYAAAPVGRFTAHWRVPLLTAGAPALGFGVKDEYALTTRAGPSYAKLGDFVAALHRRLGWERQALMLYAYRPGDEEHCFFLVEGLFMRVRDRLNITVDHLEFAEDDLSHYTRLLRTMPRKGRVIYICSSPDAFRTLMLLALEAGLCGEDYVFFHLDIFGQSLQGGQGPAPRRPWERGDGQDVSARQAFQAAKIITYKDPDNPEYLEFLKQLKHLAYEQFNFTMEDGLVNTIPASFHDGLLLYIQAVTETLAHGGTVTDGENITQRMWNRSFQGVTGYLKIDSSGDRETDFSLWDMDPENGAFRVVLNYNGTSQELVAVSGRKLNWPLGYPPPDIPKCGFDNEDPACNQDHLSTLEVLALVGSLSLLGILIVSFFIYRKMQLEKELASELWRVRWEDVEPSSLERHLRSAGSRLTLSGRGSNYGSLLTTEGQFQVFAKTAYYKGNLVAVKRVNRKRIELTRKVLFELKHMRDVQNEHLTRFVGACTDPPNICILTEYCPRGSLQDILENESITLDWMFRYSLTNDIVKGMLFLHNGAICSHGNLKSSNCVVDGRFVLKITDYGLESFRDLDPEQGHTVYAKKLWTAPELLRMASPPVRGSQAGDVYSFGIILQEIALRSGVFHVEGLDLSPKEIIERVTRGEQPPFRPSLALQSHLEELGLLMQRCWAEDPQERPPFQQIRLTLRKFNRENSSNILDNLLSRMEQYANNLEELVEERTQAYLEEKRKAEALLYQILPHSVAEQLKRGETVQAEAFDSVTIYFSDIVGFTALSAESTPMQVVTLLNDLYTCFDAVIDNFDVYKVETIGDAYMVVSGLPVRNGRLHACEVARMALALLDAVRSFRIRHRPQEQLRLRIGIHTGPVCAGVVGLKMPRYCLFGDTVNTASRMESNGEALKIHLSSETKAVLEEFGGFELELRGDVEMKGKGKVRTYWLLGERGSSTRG
#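 HEK293 cells stably expressing human Npr1 and cGMP GloSensor pGS-40F, loaded 2 h with 2% GloSensor reagent, given compound 30 min at room temperature. Luminescence read before and 20 min after 0.1 nM hNppA.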
# Luciferase inh – Firefly luciferase inhibition profiling of diverse chemical library using quantitative high-throughput screening; AID 1347043, 2019; Potency, µM (titrated, usually from 115 µM), actives largely listed as inhibitors; purified P. pyralis luciferase, luminescence, biochemical; Luciferin 4-monooxygenase (Photinus pyralis), P08659; actives 2.5% (n = 76,000); note: nearly all actives have a fitted effect of over 65% in size
#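 Luminescence read by CCD imager after adding enzyme (10nM final) to wells holding compound, titrated in qHTS. Substrates 10uM each D-luciferin and ATP; buffer 50mM Tris acetate pH 7.5, 10mM Mg acetate, Tween-20, BSA.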
# * hit, by the source's call; i = inactive; ? = inconclusive; . = no result given; [ ] = remark or other dose. Sampled rows, rich in hits. Any-hit rate of the full collection: about 11%. Unless noted, calls come from the whole dose curve; as a rule, active = well fitted curve in the direction sought with a large enough effect; inconclusive = small, poorly fitted or top-dose-only effect, or another doubt; inactive = no such curve, though single readings can be large; an effect the other way counts as inactive or inconclusive. % is set by controls: 0 for no effect and ±100 for the full control effect; potency is the fitted concentration of half-maximal effect.
SMILES,HEK cytotox,3T3 cytotox,NPR1 antag,Luciferase inh
O=C1CCN(C(=O)Cc2ccccc2)CCCC(CO)CCN1 (stereo not given),i,-3%,-3%,i
Fc1ccc(-c2cnc3n2C[C@H](CNCc2ccc4c(c2)OCO4)OC3)cc1,100µM*,89µM*,?,i
COc1ccc(OCC2(C)COc3ccc(C(=O)N(C)C)cc3N2)cc1 (stereo not given),?,-30%[138 µM],?,i
CC(C)CC(=O)Nc1ccc([C@H]2OCC(=O)N(Cc3nccn3C)[C@@H]2CO)cc1,i,-1%[174 µM],4%[70.6 µM],i
Cc1ccc(CN(C)Cc2cnc(S(=O)(=O)C(C)C)n2CCc2ccccc2)o1,?,?,-2%,i
CC(C)NC(=O)c1nc(-c2cccc(C(F)(F)F)c2)c2ccccn12,79µM*,89µM*,13%,i
CC(C)Oc1cccc2c1c(NC(=O)C1CCCO1)nn2Cc1ccccc1 (stereo not given),45µM*,?,4%,i
COc1ccc2[nH]c3c(c2c1)CCNC31CCN(C(=O)c2cccs2)CC1,8.9µM*,?,-21%,i
CC(C)CNc1ccc2c(n1)C(C)(C(=O)NCc1ccco1)CN(Cc1ccccc1)C2 (stereo not given),50µM*,40µM*,-17%[70.6 µM],i
Cc1nn2c(c1-c1ccccc1Oc1ccccc1)N(C(=O)c1ccccc1)CCC2,56µM*,45µM*,-25%[70.6 µM],i
Cc1noc2c(NCCCn3ccnc3)cc(-c3ccccn3)nc12,-23%[172 µM],25µM*,1%[70.6 µM],i
COc1ccc(CN2CC(Oc3ccccc3C(=O)NCc3ccccc3)C2)c(OC)c1,50µM*,?,?,i
COc1ccc(-c2cc(N3CCC(NC(=O)Cc4cccc(OC)c4)CC3)n[nH]2)cc1,?,?,-7%,i
Cc1nn(-c2ccc(F)cc2)c(C)c1[C@@H]1C=C[C@@H](NCc2ccc(C(C)C)cc2)C1,11µM*,10µM*,?,i
Cn1cc(CN2C[C@@H](F)[C@@H](OCc3nc4ccccc4[nH]3)C2)c2ccccc21,100µM*,?,-4%[70.6 µM],i
COc1ccc(-c2ccc3c(n2)CN(Cc2ccccc2C)C(=O)CO3)cc1OC,?,?,-13%[70.6 µM],i
CCOC(=O)c1ccc(NC(=O)c2ccc3c(c2)N(C)C2CCCCN2C3=O)cc1 (stereo not given),35µM*,?,0%,i
O=C1CCC(C(=O)N(CC2CCN(Cc3ccccc3F)CC2)CC2CCCO2)=NN1 (stereo not given),-7%,-2%,2%,i
COc1ccc(-c2cc(N3CCCN(C(=O)C4CCCC4)CC3)n[nH]2)cc1,?,-18%,0%,?
COc1ccccc1-c1cc(-c2ccncc2)c2cncn2c1,89µM*,11µM*,-23%[70.6 µM],i
CC(C)NC(=O)N1CCCC1C(=O)N1CCCC(c2nc3ncccc3[nH]2)C1 (stereo not given),-1%,-13%,.,.
C[S+](=O)([O-])CCn1ncc2cc(OCC3CCN(Cc4cccs4)CC3)ccc21,?,?,-1%[70.6 µM],63µM*
COc1ccc(-c2cc(-c3cccnc3)cn3cncc23)cc1,?,40µM*,-18%[70.6 µM],i
O=C(c1ccc(Cl)cc1)N1CCc2sc(C(=O)N3CCOCC3)cc2C1,?,?,0%,i
O=C(c1cc(-c2cccc(C(F)(F)F)c2)c2nncn2n1)N1CCC(c2ccccc2)CC1,25µM*,?,.,.
SMILES,HEK cytotox,3T3 cytotox,NPR1 antag,Luciferase inh
COc1ccc(-c2ccc3ncc(Nc4ccnc(N5CCOCC5)c4)n3n2)cc1OC,?,45µM*,3%[70.6 µM],?
COc1cccc(C(=O)N2CC(Oc3ccc(-c4nc(-c5ccccc5)no4)cc3)C2)c1,22µM*,?,-10%,i
O=C(c1ccc[nH]1)N1CCN(C(=O)c2nnn3c2COC(c2ccc(Cl)cc2)C3)CC1 (stereo not given),-19%,-11%,-2%,i
CCOc1ccc2c(n1)CCN(C(=O)NC1CCCC1)C2,6%,-2%,0%,i
N#Cc1cccc(C(=O)N2CCC3(CC2)NC(=O)N(Cc2ccc(Cl)cc2)C3=O)c1,?,?,?,i
COc1ccccc1-c1ccc(CN2CCCCC2C(=O)N2CCOCC2)cc1 (stereo not given),?,-38%,.,.
CCOc1ccccc1CNC(=O)c1c(C)noc1-c1cccs1,?,?,-7%,i
O=C(Nc1ccc(F)c(F)c1)N1CCc2c(c3ccccc3n2CC2CC2)C1,13µM*,?,-25%,i
CCOC(=O)C[C@@H]1C[C@@H](C(C)C)[C@H](CNC(=O)c2ccc(F)cc2)C=C1C,35µM*,?,?,i
O=C(Cc1cccnc1)N1CCN(c2ccc3nnc(C4CC4)n3n2)CC1,1%,-13%,.,.
O=C([C@H]1CCCN1[S+](=O)([O-])c1cccs1)N1CCC(N2CCOC2=O)CC1,i,1%,.,.
Cc1ccccc1-c1nccc2c(=O)cc(N3CCOCC3)oc12,?,35µM*,4%[70.6 µM],i
CC1=C[C@@H](CN)[C@H](C(C)C)C[C@H]1Cc1nc2ccc(Cl)cc2[nH]1,50µM*,45µM*,-12%[70.6 µM],i
COc1ncccc1-c1cc(-c2cccnc2)c2cncn2c1,?,?,1%[70.6 µM],i
Cc1ccc2nc(C3CCCN(Cc4ccc(-c5cncnc5)cc4)C3)[nH]c(=O)c2c1 (stereo not given),5%,4%,2%,i
Fc1ccccc1CN1CCC[C@H]1c1nc(-c2ccnc(N3CCOCC3)c2)no1,89µM*,?,-24%[70.6 µM],i
COc1ccc(-c2ccc3ncc(Nc4ccccc4C)n3n2)cn1,?,89µM*,-1%[70.6 µM],i
CC1(COc2ccccc2)COc2ccc(C(=O)NCc3cnccn3)cc2N1 (stereo not given),?,?,-2%[70.6 µM],i
COCCCNC(=O)CC1=C2CCCCC2N(Cc2ccc(F)cc2)C1=O (stereo not given),1%,-12%,.,.
COc1ncc(-c2nccc3c(=O)cc(N(C)c4ccccc4)oc23)cn1,-26%[172 µM],32µM*,1%[70.6 µM],i
CN(C)c1ccc(CN2CCC3(CC2)CC(=O)Nc2ccccc2O3)cc1,-18%,1%,.,.
CCC1Oc2ccc(NC(=O)c3cccc(OC)c3)cc2CN(Cc2ccccc2)C1=O (stereo not given),45µM*,?,-23%,i
COCCN[C@@H]1C[C@@H]2c3[nH]c4ccccc4c3C[C@@H](C(=O)OC)N2[C@H](c2ccc(C(C)C)cc2)C1,?,28µM*,?,i
Cc1ccc(Nc2ccnc(N3CCCC(C(=O)NCc4ccccc4F)C3)n2)cc1 (stereo not given),10µM*,14µM*,.,.
Cn1cc(-c2cnc3[nH]cc(CC(=O)NC4CCC4)c3c2)cn1,?,32µM*,-2%[70.6 µM],i
O=C(Cc1cccs1)NC1CCCc2c1[nH]c1c(Cl)cccc21 (stereo not given),?,32µM*,-8%,i
c1ccc(Nc2cc3c(cn2)CN(Cc2ccc4[nH]ccc4c2)CCN3)cc1,40µM*,28µM*,-28%[70.6 µM],?
COCCCNC(=O)c1cc2c(=O)[nH]c(C)cn2n1,3%,i,4%,?
O=C1CCC2(CCNCC2)CN1CCCNc1cccnc1,i,-5%,0%,i
